{"source": "PubChem BioAssay AID540276", "about": "(National Center for Advancing Translational Sciences (NCATS), 2011)", "note": "Among all 300,000 compounds or so, about 5,400 (1.8%) were called active. Not shown: some 28% with an inconclusive outcome. The sample holds actives, similar compounds and a random draw of the others, so the mix is not that of the screen. Unmarked numbers belong to inactive results. Calls follow the shape of the full dose curve; tested in HEK293 cells. % is scaled to controls: 0 for no effect and ±100 for the full control effect; potency is read from the fitted curve at half-maximal effect."}
{"test": "qHTS for inhibitors of binding or entry into cells for Marburg Virus", "conditions": "Marburg virus pseudotyped entry inhibition, cell reporter; series mostly up to 37.8 µM; activity change, negative = inhibition: at the top concentration"}
{"smiles": "CCOc1cccc(-c2nnc(SCC(=O)NC3CC3)n2C)c1", "activity change, negative = inhibition": "4.57% [at 46.1 µM]"}
{"smiles": "CCC(C)(NC(=O)c1ccccn1)C(=O)NC1CCCCC1", "note": "(stereo unspecified)", "activity change, negative = inhibition": "-6.35%"}
{"smiles": "Cc1c(CCO)c(=O)n(-c2ccccc2)n1S(=O)(=O)c1ccc(F)cc1", "activity change, negative = inhibition": "4.52%"}
{"smiles": "O=C(c1cccnc1)N(Cc1ccccc1)C(=O)c1cccnc1", "activity change, negative = inhibition": "-21.8% [at 46.1 µM]"}
{"smiles": "c1ccc(-c2nnc(N3CCOCC3)c3ccccc23)cc1", "activity change, negative = inhibition": "-2.47% [at 46.1 µM]"}
{"smiles": "O=C(c1cnn(-c2ccc(Cl)cc2)c1)c1ccccc1O", "Potency": "3.55 µM (active)"}
{"smiles": "CN1CCN(c2cc(N3CCNCC3)ccc2[N+](=O)[O-])CC1", "Potency": "5.01 µM (active)"}
{"smiles": "CCOc1ccc(-n2c(O)c(/C=N/Nc3nnc(C)c(=O)[nH]3)c3ccccc3c2=O)cc1", "activity change, negative = inhibition": "-12.6% [at 46.1 µM]"}
{"smiles": "COc1ccc(NC(=O)c2cccc(Cl)c2)c[n+]1[O-]", "activity change, negative = inhibition": "5.7%"}
{"smiles": "COc1ccc(Cl)cc1NC(=O)c1cccc(N2C(=O)C3CC=CCC3C2=O)c1", "note": "(stereo unspecified)", "activity change, negative = inhibition": "-11.5%"}
{"smiles": "Cc1csc(SCC(=O)Nc2sccc2C#N)n1", "Potency": "4.47 µM (active)"}
{"smiles": "COc1ccc(CN2CCN(C(=O)CCC(=O)Nc3nnc(C(C)C)s3)CC2)cc1F", "activity change, negative = inhibition": "-1.28% [at 46.1 µM]"}
{"smiles": "Cc1cccc(-n2c(N)cc(=O)nc2SC(C)C(=O)NC2CCCCC2)c1", "note": "(stereo unspecified)", "activity change, negative = inhibition": "-1.1%"}
{"smiles": "O=C1CCc2cc(S(=O)(=O)Nc3ccc(C(F)(F)F)cc3)cc3c2N1CC3", "activity change, negative = inhibition": "-13.7%"}
{"smiles": "O=C(COC(=O)c1ccc(O)cc1O)NC(=O)c1ccccc1", "activity change, negative = inhibition": "8.59% [at 46.1 µM]"}
{"smiles": "COc1ccc(CNC(=O)c2cc3c(=O)[nH]c4ccccc4c3s2)cc1", "activity change, negative = inhibition": "8.98% [at 46.1 µM]"}
{"smiles": "COc1ccc(CC(=O)Nc2nc(-c3ccc(F)c(F)c3)cs2)cc1OC", "Potency": "10 µM (active)"}
{"smiles": "Cc1cc(S(=O)(=O)Nc2ccc(C(=O)NCC(c3ccco3)N3CCCC3)cc2)ccc1F", "note": "(stereo unspecified)", "activity change, negative = inhibition": "-28% [at 46.1 µM]"}
{"smiles": "CCc1ccc(N2CC(C(=O)N3CCCCCC3)CC2=O)cc1", "note": "(stereo unspecified)", "activity change, negative = inhibition": "11% [at 46.1 µM]"}
{"smiles": "Cc1c(C)c2c(c(C)c1O)CC[C@@](C)(CN1CCN(c3cc(N4CCCC4)nc(N4CCCC4)n3)CC1)O2", "Potency": "10 µM (active)"}
{"smiles": "O=C(COc1ccccc1F)NNC(=O)c1ccc(N2CCCCC2)c([N+](=O)[O-])c1", "activity change, negative = inhibition": "4.78%"}
{"smiles": "Cc1ccc(-c2csc(NC(=O)C3=COCCO3)n2)cc1C", "activity change, negative = inhibition": "-17.8% [at 46.1 µM]"}
{"smiles": "COc1ccc(C2(CNC(=O)Cc3ccc(OC)c(OC)c3)CCCC2)cc1", "activity change, negative = inhibition": "-28.1% [at 46.1 µM]"}
{"smiles": "OC1CCCN(c2ncnc3c2nnn3Cc2c(F)cccc2Cl)C1", "note": "(stereo unspecified)", "Potency": "10 µM (active)"}
{"smiles": "O=C(Cc1c[nH]c2ccccc12)OCCOC(=O)Cc1c[nH]c2ccccc12", "Potency": "18.3 µM (active)"}
{"smiles": "CCc1ccc2oc(-c3ccc(N)cc3)nc2c1", "Potency": "5.17 µM (active)"}
{"smiles": "C1CCC2=C(C1)CN1CCCC1=N2", "activity change, negative = inhibition": "2.94% [at 46.1 µM]"}
{"smiles": "c1ccc(CCc2ccccn2)cc1", "activity change, negative = inhibition": "-5.92%"}
{"smiles": "Cc1cccc(N2C(=O)C[C@@H](N3CCN(Cc4ccc(Cl)cc4)CC3)C2=O)c1", "activity change, negative = inhibition": "-3.25%"}
{"smiles": "Cc1nc(-c2ccc([N+](=O)[O-])cc2)c(-c2ccccc2)o1", "activity change, negative = inhibition": "-2.14%"}
{"smiles": "Cn1c(=O)c2c(nc(NCCc3ccccc3)n2Cc2ccccc2Br)n(C)c1=O", "activity change, negative = inhibition": "4.15% [at 46.1 µM]"}
{"smiles": "Cc1cc(N2CCN(Cc3ccc4c(c3)OCO4)CC2)n2ncnc2n1", "activity change, negative = inhibition": "6.99%"}
{"smiles": "Cc1ccc(CN(C(=O)c2sc3ccccc3c2Cl)C2CCS(=O)(=O)C2)cc1", "note": "(stereo unspecified)", "activity change, negative = inhibition": "-19.4%"}
{"smiles": "COC(=O)c1ccc(CNC(=O)c2ccc3oc(C(C)C)nc3c2)cc1", "activity change, negative = inhibition": "8.4%"}
{"smiles": "C/C(=C\\C(=O)c1ccc(Br)cc1)N1CCCCC1", "activity change, negative = inhibition": "2.93%"}
{"smiles": "Cc1ccc(N2CC(C(=O)Nc3ccc(N(C)C)cc3)CC2=O)cc1Cl", "note": "(stereo unspecified)", "activity change, negative = inhibition": "1.2% [at 46.1 µM]"}
{"smiles": "Cc1nnc(SCC(=O)NCc2ccccc2)s1", "activity change, negative = inhibition": "1.81%"}
{"smiles": "O=C1CCCN1C(=O)COc1ccc([N+](=O)[O-])cc1", "activity change, negative = inhibition": "-4.97% [at 46.1 µM]"}
{"smiles": "CCOc1ccccc1NC(=O)CCc1ccc(C)o1", "activity change, negative = inhibition": "-18.1%"}
{"smiles": "Oc1ccc2ccccc2c1N=Nc1nccs1", "Potency": "3.55 µM (active)"}
{"smiles": "CC(C)(c1ccccc1)c1ccc(OCCN)cc1", "activity change, negative = inhibition": "-30.5%"}
{"smiles": "Cc1ccc(C)c(SCc2nc3sc(C(=O)O)c(C)c3c(=O)[nH]2)c1", "activity change, negative = inhibition": "3.14% [at 46.1 µM]"}
{"smiles": "CC(C)C1CCCCC1NC(=O)CN1C(=O)C2=C(CCCC2)C1=O", "note": "(stereo unspecified)", "activity change, negative = inhibition": "-0.855% [at 46.1 µM]"}
{"smiles": "O=C(/C=C/c1ccccc1)c1ccoc1", "activity change, negative = inhibition": "27.8%"}
{"smiles": "Fc1ccc([C@H]2C3=C(Nc4ncnn42)c2ccccc2O[C@H]3c2ccncc2)cc1", "activity change, negative = inhibition": "-11%"}
{"smiles": "CCCCCN(C(=O)CCC(=O)OCC(=O)NC1CCC(C)CC1)c1c(N)n(CCCC)c(=O)[nH]c1=O", "note": "(stereo unspecified)", "activity change, negative = inhibition": "-5.54%"}
{"smiles": "CC1(C(=O)NNC(=S)NCC2CCCO2)CC1(Cl)Cl", "note": "(stereo unspecified)", "activity change, negative = inhibition": "-2.45% [at 46.1 µM]"}
{"smiles": "COc1ccc(NS(=O)(=O)c2ccc(N3CCOCC3)c(NC(=O)c3ccccc3Br)c2)cc1", "Potency": "2.51 µM (active)"}
{"smiles": "CCOc1ccc(C2NC(=S)NC3=C2CCc2ccccc23)cc1", "note": "(stereo unspecified)", "Potency": "7.94 µM (active)"}
{"smiles": "CN1CCOC1c1ccc(C2OCCN2C)cc1", "note": "(stereo unspecified)", "activity change, negative = inhibition": "1.02%"}
{"smiles": "O=C(O)c1ccc(Cn2cnc3c(=S)nc[nH]c32)cc1", "activity change, negative = inhibition": "1.1% [at 46.1 µM]"}
